The sample as a whole holds a higher share of hits than the screen did.
VHR inh color: blocks the human dual specificity phosphatase VHR1; P51452; recombinant VHR phosphatase, colorimetric substrate read-out; inhibition, % at 20 µM; actives 0.7% (n = 50,000); in the data active means inhibition above about 60%
Target sequence (P51452 whole entry, looked up): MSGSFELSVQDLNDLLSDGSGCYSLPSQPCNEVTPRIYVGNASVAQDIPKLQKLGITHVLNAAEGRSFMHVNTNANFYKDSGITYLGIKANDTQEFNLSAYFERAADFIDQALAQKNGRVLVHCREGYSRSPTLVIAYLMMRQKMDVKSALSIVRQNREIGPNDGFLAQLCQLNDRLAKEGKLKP
* = called active by the depositor.

SMILES	VHR inh color
COc1ccc(C2CC(=O)C3=C(C2)Nc2ccccc2NC3c2ccccc2)cc1 (configuration not stated)	23
COc1cc(/C=C2\C(=O)NC(=O)N(c3cccc(Br)c3)C2=O)cc(Cl)c1O	-18
Cc1cc([N+](=O)[O-])ccc1-c1ccc(/C=C2/C(=O)NC(=S)N(c3ccc(Cl)cc3)C2=O)o1	46
COc1cc(C2Nc3cc(C)c(C)cc3NC3=C2C(=O)CC(C)(C)C3)cc(Br)c1OC (configuration not stated)	2
COc1ccc(NC(=O)c2cnccn2)c(OC)c1	-51
Cn1c(=O)c2c([nH]c(=S)n2Cc2ccccc2Cl)n(C)c1=O	95*
CC1(C)c2ssc(=S)c2-c2ccccc2N1C(=O)CSc1nnc(N)s1	-2
COc1ccc(C2CC(=O)C3=C(C2)Nc2ccccc2NC3c2cccc(OC)c2OC)cc1OC (configuration not stated)	-1
CC(C)c1ccc(/C=C2\SC(=S)NC2=O)cc1[N+](=O)[O-]	79*
CCOc1cc(C=C2C(=O)NC(=O)NC2=O)ccc1OCc1ccccc1	6
COc1cc(/C=C2\C(=O)NC(=O)N(c3ccc(C)c(C)c3)C2=O)cc(I)c1O	6
COc1ccccc1C/C(N)=N/OC(=O)c1ccco1	96*
CC(c1ccccc1)N1C(=O)/C(=C\c2ccc(Cl)cc2Cl)SC1=S (configuration not stated)	4
O=C(O)c1cccc2c1NC(c1ccc(Cl)cc1)C1CC=CC21 (configuration not stated)	86*
CCCC1=NN2C(=N)/C(=C/c3cc(OC)ccc3OC)C(=O)N=C2S1	112*
Cc1[nH]c2ccccc2c1/C=C/c1nc2ccccc2c(=O)n1C	-3
COc1ccc(-c2cc(C(=O)N/N=C(\C)c3ccc([N+](=O)[O-])cc3)[nH]n2)cc1	-3
COc1ccc(Cc2nc3ccccc3n2CC(=O)NN)cc1OC	12
CCCOc1ccc(-c2ccc(-c3noc(CCC)n3)cc2)cc1	-9
CC(C)(C)c1cnnn1-c1ccc(/C=C/C(=O)c2ccccc2)cc1	4
Clc1ccc(/C=N/n2cnnc2)cc1	-9
NC(=O)c1cccc(N=Cc2ccc(OCc3ccccc3)cc2)c1	1
CC(C)OC(=O)c1cc2nc(-c3cccs3)cc(C(F)(F)F)n2n1	-22
COc1ccc(C(=O)Nc2ccccc2)cc1NC(C)=O	-3
CCCCc1c(C)nc(N/N=C(\C)c2cccc([N+](=O)[O-])c2)[nH]c1=O	-30
SMILES	VHR inh color
O=C(COc1ccc(Cl)cc1Cl)Oc1ccccc1	84*
NC(=O)CCCN1C(=O)/C(=C/c2ccccc2)SC1=S	-2
CC1=C(C(=O)OCCc2ccccc2)C(c2ccc(Cl)cc2)C2=C(CCCC2=O)N1 (configuration not stated)	-12
C=CCN1C(=O)/C(=C\c2cccc(OS(=O)(=O)c3ccc(C)cc3)c2)SC1=S	-10
COc1ccccc1OCCOc1c(Cl)cc(/C=N/n2cnnc2)cc1OC	2
O=C(O)C1C2CCC(C2)C1C(=O)Nc1nc2ccc(F)cc2s1 (configuration not stated)	-15
CCC(C)c1ccc(OCCOc2c(Cl)cc(/C=N/n3cnnc3)cc2OC)cc1 (configuration not stated)	-2
O=C(Cc1ccccc1Cl)c1ccc(O)cc1O	-13
CCOc1cc(/C=C(\C#N)c2nc3ccc(C)cc3[nH]2)cc(I)c1OC	-39
CCOC(=O)C1=NNC2C(=O)N(c3cc(OC)ccc3OC)C(=O)C12 (configuration not stated)	-3
O=C(O)C(Cc1ccccc1)NC(=S)Nc1ccccc1 (configuration not stated)	99*
CCOc1cc(C2Nc3ccccc3NC3=C2C(=O)CC(c2ccc(OC)cc2)C3)cc(Br)c1O (configuration not stated)	2
Cc1ccc([N+](=O)[O-])cc1NC(=O)C1C2C3CCC(C3)C12 (configuration not stated)	6
N/C(Cc1ccc(Cl)cc1)=N\OC(=O)c1ccc([N+](=O)[O-])cc1	1
CCOC(=O)Oc1ccc2c(=O)c(-c3ccccc3OC)coc2c1	-18
COc1ccccc1NC(=O)c1c(NC(=O)C(C)(C)C)sc2c1CCCC2	-6
Cc1nc2cc(-c3ccccc3)nn2c(C)c1C	117*
Cc1cc(/C=C2/SC(=S)NC2=O)c(-c2ccccc2)n1-c1ccccc1	3
Cc1cc(=O)oc2c1c(C)nn2-c1cc(Cl)ccc1Cl	-12
COc1ccc(S(=O)(=O)N/N=C/c2ccc3c(c2)OCO3)cc1	-5
O=C(CSc1nnc(-c2ccc(Br)cc2)o1)NC1CCCCC1	-22
CC(=O)N1c2ccc3ccccc3c2C2C=CCC2C1c1ccc(Br)cc1 (configuration not stated)	2
O=[N+]([O-])c1ccc(-c2ccc(C(=S)N3CCCCC3)o2)cc1	-23
CCOC(=O)C1=NNC(C(=O)c2ccccc2)C1c1cccc(Br)c1 (configuration not stated)	37
Cc1ccc(NC(=O)C2CC(=O)N(c3cccc([N+](=O)[O-])c3)C2)cc1C (configuration not stated)	-8
SMILES	VHR inh color
Cc1nc2cc(-c3cccc(Cl)c3)nn2c(C)c1Cl	-23
O=C1OC(c2ccccc2)=C/C1=C/c1ccc(-c2ccc([N+](=O)[O-])cc2Br)o1	0
CCOc1cc(C2Nc3ccccc3NC3=C2C(=O)CC(c2ccccc2)C3)cc(Br)c1O (configuration not stated)	99*
CN1CCC(=NNC(=O)c2cc3ccccc3cc2O)CC1	94*
O=C1CC(c2ccccc2)CC2=C1C(c1c(F)cccc1Cl)Nc1ccccc1N2 (configuration not stated)	115*
O=C1NN(c2ccccc2)C(=O)/C1=C/c1ccc(-c2cccc([N+](=O)[O-])c2)o1	-1
CC(C)CNC(=O)CCCOc1ccc(Cl)cc1Cl	6
Cc1ccc(/C(O)=C2\C(=O)C(=O)N(c3nncs3)C2c2cccc([N+](=O)[O-])c2)cc1 (configuration not stated)	-10
Cc1ccc(C2(c3ccc(C)cc3)CC2C(=O)NC(C)(C)C)cc1 (configuration not stated)	18
CCOc1ccc(C2/C(=C(\O)c3ccccc3)C(=O)C(=O)N2CCCC(=O)O)cc1 (configuration not stated)	16
CCOC(=O)C1=C(C)NC(SC)=NC1c1ccc(OC)cc1 (configuration not stated)	1
O=C(O)CCN1C(=O)/C(=C/c2ccc(-c3ccc(Cl)cc3)o2)SC1=S	-50
Cc1cc(OCC(=O)Nc2nc(-c3ccccc3)cs2)ccc1Cl	82*
Cc1[nH]c2ccccc2c1/C=C/c1nc2ccccc2c(=O)n1-c1cccc([N+](=O)[O-])c1	78*
CC(=O)c1ccc(-n2c(C)ccc2C)cc1	11
Cc1c(Cl)cccc1N=C1NC(=O)/C(=C/c2cccc(O)c2)S1	2
